HTT cytoprotect: qHTS Multiplex Assay to Identify Dual Action Probes in a Cell Model of Huntington: Cytoprotection (ATP) | actives 0.14% (n = 230,000) | Potency, µM (doses to about 56.4 µM), without a hit: cytoprotection (ATP increase), actives largely listed as activators | PC12 HTT-Q103 induced, cytoprotection, ATP luminescence, 40 h; note: potency is the fitted concentration of half-maximal effect; % of control where 0% means no effect; nearly all actives have a fitted effect of over 45% in size
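Cells were plated at 1500 per well in phenol red-free DMEM with 5% equine and 5% calf serum. Tebufenozide (100 nM final) and compounds were added, then ATPlite reagent, and luminescence was read.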
PNC inhibitor: High Content Assay for Compounds that inhibit the Assembly of the Perinucleolar Compartment; PC3M PTB-GFP, PNC prevalence imaging, 16 h; active compounds read low; activity change (PNC), negative = inhibition, % at 10 µM; actives 3.1% (n = 140,000); AID 2417, 2010;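 active = readout at or below -70, meaning at least 70% loss of cells showing the perinucleolar compartment, a nuclear body marking cancer cells; inconclusive = readout between -30 and a set limit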;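 note: plate controls were DMSO wells for no effect and camptothecin positive control wells for full effect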
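PC3M cells stably expressing PTB-GFP, 750–1000 cells/well, treated 16 h at 37 °C with compound (23 nl of library stock), in duplicate. After paraformaldehyde fixation and Hoechst stain, imaged at 20x; PNC prevalence scored by image analysis.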
NPSR antagonist: qHTS Assay for Antagonists of the Neuropeptide S Receptor: cAMP Signal Transduction; Potency, µM (titrated, usually from 38.3 µM), for inactives: at the highest dose activity change, negative = inhibition, most hits filed as inhibitors; actives 1% (n = 220,000); CHO-NPSR cells, cAMP TR-FRET, antagonist mode; Q6W5P4; note: potency is the fitted concentration of half-maximal effect; % is set by controls: 0 for no effect and ±100 for the full control effect; nearly all actives have a fitted effect of over 50% in size
Target sequence (Q6W5P4 whole entry, looked up): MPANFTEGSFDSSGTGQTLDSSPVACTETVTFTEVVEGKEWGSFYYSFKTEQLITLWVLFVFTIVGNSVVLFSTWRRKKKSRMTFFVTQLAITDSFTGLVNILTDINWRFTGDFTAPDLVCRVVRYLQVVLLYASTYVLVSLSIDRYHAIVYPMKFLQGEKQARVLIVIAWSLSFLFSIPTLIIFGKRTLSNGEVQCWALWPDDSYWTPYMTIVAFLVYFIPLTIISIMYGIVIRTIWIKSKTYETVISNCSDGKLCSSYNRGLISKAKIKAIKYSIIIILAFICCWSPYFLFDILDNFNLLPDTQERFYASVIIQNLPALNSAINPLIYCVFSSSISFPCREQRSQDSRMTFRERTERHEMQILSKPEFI
HttQ103 aggreg: qHTS Multiplex Assay to Identify Dual Action Probes in a Cell Model of Huntington: Aggregate Formation (GFP). PC12 HttQ103-GFP aggregates, Acumen cytometry, 40 h. Potency, µM (titrated, usually from 46.1 µM), without a hit: at the highest dose activity change, negative = inhibition, actives largely listed as inhibitors. actives 1.1% (n = 220,000); note: potency is the fitted concentration of half-maximal effect; % is set by controls: 0 for no effect and ±100 for the full control effect; nearly all actives have a fitted effect of over 60% in size
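Compounds (qHTS titration) were added to PC12 cells expressing an ecdysone-driven HTT exon 1 Q103–GFP fusion after induction with 100 nM tebufenozide. Aggregate formation was measured as GFP objects in cell lysates.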
IMPase inh: qHTS Assay for Identifying the Cell-Membrane Permeable IMPase Inhibitors. Inositol monophosphatase 1 (Rattus norvegicus), P97697. CHO-M1 cells, IP1 accumulation, HTRF TR-FRET ratio. inhibition (IP1 accumulation), % at 46.1 µM. 120,000 tested, under 10 active; active = well fitted curve in the direction sought with a large enough effect in the signal ratio, not every such curve was filed as active; inconclusive = small, poorly fitted or top-dose-only effect, or a change in a side signal; inactive = no such curve, though single readings can be large or run the other way; the % refers to the signal ratio;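 note: cells stimulated with carbachol in lithium chloride buffer; plate controls were DMSO basal wells for no effect and reference inhibitor wells for full effect; higher means more IMPase inhibition seen as more IP1 and lower FRET ratio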
Target sequence (P97697 whole entry, looked up): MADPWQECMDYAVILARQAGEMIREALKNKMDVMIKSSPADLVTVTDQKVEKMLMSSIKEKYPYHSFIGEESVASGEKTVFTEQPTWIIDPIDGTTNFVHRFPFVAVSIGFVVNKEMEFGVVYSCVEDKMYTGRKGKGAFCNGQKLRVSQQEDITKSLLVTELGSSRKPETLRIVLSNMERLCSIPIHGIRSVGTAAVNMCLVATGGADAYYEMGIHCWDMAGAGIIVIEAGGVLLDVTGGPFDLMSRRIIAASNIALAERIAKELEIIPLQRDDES
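Cellular IMPase inhibition is scored as a rise in cytosolic IP1, detected by competitive TR-FRET between d2-labelled IP1 and a europium anti-IP1 antibody. M1-expressing CHO cells were stimulated with carbachol for 30 min at 37C, with lithium (50 mM LiCl) present in the buffer.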
IMPase Li inh: qHTS Assay for Identifying the Cell-Membrane Permeable IMPase Inhibitors: Potentiation with Lithium | CHO-M1 cells, IP1 TR-FRET (IP-One), carbachol + lithium | Potency, µM (top dose mostly 59.4 µM), for the others: top-dose activity, negative = IMPase inhibition, hits mostly inhibitors | actives 0.35% (n = 210,000) | AID 1457, 2008;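 note: IP1 builds up when IMPase is blocked and the TR-FRET signal falls; potency is the fitted concentration of half-maximal effect; plate controls were basal vehicle for no effect and high inhibitor control for full effect; nearly all actives have a fitted effect of over 50% in size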
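IP1 accumulation measured by competitive TR-FRET in lysed CHO-M1 cells after 30 min compound exposure at 37C, with a small lithium addition to potentiate weak responses. Hill-equation AC50 from ratio and donor-channel data.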
An asterisk follows results filed as active; ? = inconclusive; · = not tested or not shown; [ ] = dose if it differs, or a comment. Sampled rows, rich in hits. Any-hit rate of the full collection: about 3.4%. Unless noted, calls come from the whole dose curve; as a rule, active = well fitted curve in the direction sought with a large enough effect; inconclusive = small, poorly fitted or top-dose-only effect, or another doubt; inactive = no such curve, though single readings can be large; an effect the other way counts as inactive or inconclusive.

SMILES	HTT cytoprotect	PNC inhibitor	NPSR antagonist	HttQ103 aggreg	IMPase inh	IMPase Li inh
Cc1ccc(-n2c(C)cc(/C=C3/C(=O)NC(=O)N(C)C3=O)c2C)cc1	17.0%[0.074 µM]	-84.6*	2.7%	-0.1%	·	7.2%
CCOc1ccc(-c2nc3ccc(-c4nc5ccc(N6CCN(C)CC6)cc5[nH]4)cc3[nH]2)cc1	·	·	·	·	·	12.6µM*
COc1cc(CN2CCN(c3cc(C)ccc3C)CC2)ccc1O	-161.3%[0.074 µM]	44.9	-7.0%[46.1 µM]	10µM*	-0.5	3.6%[38.3 µM]
O=C(O)c1cccc([As]=[As]c2cccc(C(=O)O)c2)c1 (configuration not stated)	-12.9%[10 µM]	·	·	·	·	-1.1%
Cc1c([C@@H](C)[C@H]2NC[C@H](C)C[C@@H]2O)ccc2c1C[C@@H]1[C@H]2CC=C2C[C@@H](O)CC[C@@]21C	12.6%[10 µM]	·	·	·	·	·
CN1CCN(Cc2ccccc2Sc2ccccc2)CC1	·	-86.0*	22.1%	20.9%	·	23.1%
O=[N+]([O-])/C=C/c1c(OCc2ccccc2)ccc2ccccc12	-116.5%	24.7	6.31µM*	?	12.6	49.1%[38.3 µM]
Clc1ccc(C(c2ccc(Cl)cc2)n2cc[n+](CC(OCc3ccc(Cl)cc3Cl)c3ccc(Cl)cc3Cl)c2)cc1 (configuration not stated)	·	·	12.6µM*	·	·	21.2%
Cc1cc(OC(=O)c2cccs2)c2c3c(c(=O)oc2c1)CCCC3	28.8%[10 µM]	22.5	-11.3%	25.1µM*	·	15.0%
CC1CCN(S(=O)(=O)c2ccc(NN=C(C#N)C#N)cc2)CC1	13.9%	?	10µM*	15.8µM*	-3.3	52.1%[38.3 µM]
COc1cc2c(cc1O)CCN[C@H]2C	2.2%	·	·	·	·	·
CN1CCN(c2ccc([N+](=O)[O-])c3no[n+]([O-])c23)CC1	-77.7%[10 µM]	·	10µM*	?	·	·
Nc1c(C(=O)NC2CCCC2)c2nc3ccccc3nc2n1CC1CCCO1 (configuration not stated)	-10.6%	?	12.6µM*	7.2%	3.1	·
FC(F)(F)c1ccc2c(c1)ncn2C1CCN(Cc2nnnn2C2CCCCC2)CC1	12.3%	-100.0*	?	-14.1%	11.9	15.3%[38.3 µM]
CC(Cc1ccccc1Sc1ccccc1)N(C)C (configuration not stated)	·	?	11.2%	6.5%	·	26.4%
O=c1cccc2n1C[C@@H]1C[C@H]2CN2CCCC[C@H]12	-64.5%	·	·	·	·	·
COc1ccccc1CCNC1CCCC(C)C1 (configuration not stated)	-12.1%[10 µM]	16.1	20.7%	-11.0%	·	3.9%
c1cc2n(c1)-c1c(ccc3c1OCO3)CNC2c1ccc2c(c1)OCO2 (configuration not stated)	23.2%[10 µM]	-6.8	-6.0%[46.1 µM]	2.3%	-2.4[1.84 µM]	32.7%[38.3 µM]
CCOC(=O)c1ccc(NC(=O)c2c(O)[nH]c(=O)[nH]c2=O)cc1	0.9%	?	-1.6%[46.1 µM]	3.55µM*	4.4	?
CC(=O)c1ccc2c(c1)C1C(Cl)C(Sc3ccccc3[N+](=O)[O-])CC1C(c1ccccc1[N+](=O)[O-])N2 (configuration not stated)	-24.6%[10 µM]	?	-20.6%[46.1 µM]	-2.0%	20.0	-0.7%
Clc1ccc(COC(Cn2ccnc2)c2ccc(Cl)cc2Cl)cc1 (configuration not stated)	-348.6%	?	?	?	·	20.8%
CC1(C)[C@@H]2CC[C@]1(C)CN(CCC[N+](C)(C)C)C2	-11.0%[10 µM]	·	·	·	·	2.0%
COc1ccccc1CCNC1CCC(C(C)(C)C)CC1 (configuration not stated)	-24.4%	-111.9*	3.9%[46.1 µM]	13.9%	6.5	·
CNc1cc(Cl)c2nonc2c1[N+](=O)[O-]	-147.1%	·	10µM*	6.31µM*	·	28.9%
O=C(O)[C@@H](O)[C@@H](O)C1[O][Sb][O][C@@H]1CO (some centres not stated)	·	·	·	·	·	-3.0%
SMILES	HTT cytoprotect	PNC inhibitor	NPSR antagonist	HttQ103 aggreg	IMPase inh	IMPase Li inh
CN(C)C=O	-3.5%	·	·	·	·	?
C[C@@H]1CCC/C=C\[C@H]2C[C@H](O)C[C@@H]2[C@H](O)/C=C\C(=O)O1	-62.0%	·	·	·	·	·
O=C(O)C(Oc1nc(=S)[nH]c(=S)[nH]1)(c1ccc(Cl)cc1)c1ccc(Cl)cc1	-6.1%[10 µM]	·	·	·	·	-5.6%
CCCN1CC[C@@H]2c3cc(O)ccc3CC[C@H]21	15.8%[1.9 µM]	·	·	·	7.0	·
CC(ON1CC1(C(F)(F)F)C(F)(F)F)(C(N)=O)C(N)=O (configuration not stated)	·	-92.8*	8.4%	-7.5%	·	-2.2%
O=C(Oc1ccc(S(=O)(=O)F)cc1F)c1ccccc1Cl	-9.3%[10 µM]	·	·	·	·	-5.1%
COc1ccc2c3c1O[C@@H]1C(=O)CC[C@@]4(O)[C@@H](C2)N(CC2CC2)CC[C@]314	13.1%[1.9 µM]	·	·	·	1.4	·
O=c1c2ccccc2nc(CNCc2ccco2)n1-c1ccc(F)cc1	·	-82.8*	-10.2%	14.9%	·	5.6%
C=C(C=O)C[C@@H]1C[C@H](O)C2OC3C[C@]4(C)OC5/C=C\CC6OC7C(CC=CCC6OC5CCCC4OC3CC2O1)OC1CC2OC3CC(=O)OC3C[C@@H](C)C[C@@]2(C)OC1C[C@@H]7C (some centres not stated)	-62.3%[10 µM]	·	0.794µM*	?	·	·
NC(N)=NC(=O)c1nc(Cl)c(N)nc1N	?	-114.6*	-3.4%	?	-1.0	-1.3%
Nc1c(C(=O)NCC2CCCO2)c2nc3ccccc3nc2n1Cc1ccco1 (configuration not stated)	-22.4%[10 µM]	·	-19.1%	-17.7%[9.22 µM]	·	·
O=C1C=C2C=CC3C[C@@]2(O1)C1CCCCN31 (some centres not stated)	1.58µM*	·	·	·	·	17.8%
Cc1ccc(OCC(=O)N2CCN(Cc3ccc(F)cc3)CC2)cc1	·	·	·	·	13.8	·

Source: PubChem (National Center for Advancing Translational Sciences (NCATS))
